Assay results published in PubChem BioAssay (NCI).
Compounds without any hit were thinned out: in the full panel of roughly 83,000, 20% have a hit.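 Each cell line was grown in a 96-well plate and treated with one concentration of compound for 48 hours. Values below 10 were considered active.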 Active and inactive are the calls of the source.

Experiments:
Assay in all cases: NCI-60 one-dose screen, 48 h (100 = growth as untreated, 0 = no growth, -100 = all killed)
Conditions in all cases: 10 µM unless noted
[1] = tested on: NCI-H23 lung
[2] = tested on: NCI-H226 lung
[3] = tested on: NCI-H322M lung
[4] = tested on: HOP-62 NSCLC
[5] = tested on: NCI-H460 lung
[6] = tested on: HOP-92 NSCLC
[7] = tested on: NCI-H522 lung
[8] = tested on: A549/ATCC NSCLC
[9] = tested on: 786-0 renal
[10] = tested on: COLO 205 colon

Measured: growth

CC1(C)N=C(N)N=C(N)N1c1ccc(CCCCc2ccc(Cl)c(S(=O)(=O)F)c2)c(Cl)c1
active: [6] -0.0536% | [7] -14.7% | [9] -20.2%
inactive: [1] 20.4% | [2] 44.2% | [3] 45.5% | [4] 18.1% | [5] 16.3% | [8] 15.4% | [10] 36.3%

O=C1CNC(c2ccccc2)c2cc(Cl)ccc2N1 (stereo not given)
inactive: [1] 93.7% | [2] 89.6% | [3] 95.5% | [4] 92% | [5] 110% | [6] 107% | [7] 69.3% | [8] 95% | [9] 109% | [10] 116%

C1CCC([PH+](C2CCCCC2)C2CCCCC2[PH+](C2CCCCC2)C2CCCCC2)CC1.O=C(C1[CH-]CCCC1)C1CCCC[N-]1.[Au] (stereo not given)
active: [1] -35% | [2] -60.1% | [3] -48% | [4] -9.03% | [5] -49.6% | [6] -36.8% | [7] -22.4% | [8] -39.9% | [9] -77.2% | [10] -45%

NC(=O)C(Br)c1ccccc1 (stereo not given)
inactive: [1] 89.9% | [2] 88.7% | [3] 99.6% | [4] 103% | [5] 108% | [6] 99.6% | [7] 53.5% | [8] 91.8% | [9] 107% | [10] 103%

Cc1cc(N(CCCl)CCCl)ccc1C=Nc1ccc(-c2csc(Cc3ccccc3)n2)cc1
inactive: [1] 59.1% | [2] 54.6% | [3] 76.6% | [4] 65.1% | [5] 25.5% | [6] 47.5% | [7] 69.7% | [8] 50.7% | [9] 50.8% | [10] 74.1%

O=C(CC1(O)C(=O)Nc2ccc(Br)cc21)c1ccc(C(=O)NCC2CCC3(CC2)OOC2(CCCCC2)OO3)cc1 (stereo not given)
inactive: [1] 53.7% | [2] 61.3% | [3] 80.1% | [4] 31% | [5] 36.4% | [8] 36.7% | [10] 51.4%
active: [6] -46.3% | [7] 6.67% | [9] -7.61%

COC(=O)CC[C@H](Cc1ccccc1)NC(=O)c1csc([C@@H](C[C@H](C(C)C)N(C)C(=O)[C@@H](NC(=O)[C@H]2CCCCN2C)C(C)C)OC(C)=O)n1
inactive: [1] 51% | [2] 83% | [3] 51% | [4] 52.7% | [5] 21.7% | [8] 40.4% | [9] 34.8%
active: [6] -1.54% | [7] 9.28% | [10] -49.7%

CC(C)[C@@H]1NC(=O)[C@]2(C)CSC(=N2)c2csc(n2)CNC(=O)C[C@@H](/C=C/CCS)OC1=O
inactive: [9] 10.2%
active: [1] 8.6% | [2] 0.257% | [3] 7.74% | [4] -1.73% | [5] 8.13% | [6] -21.5% | [7] -25.2% | [8] -15.1% | [10] -78.3%

NC(=S)c1cn(C2OC(CO)C(O)C2O)c2ncnc(N)c12 (stereo not given)
active: [1] -38.8% | [2] -12.7% | [3] -17% | [4] -30% | [5] 3.97% | [6] -4.97% | [7] -38.6% | [8] 4.83% | [9] -15.9% | [10] -47%

O=[N+]([O-])/C=C\c1ccc(Cl)c(Cl)c1
inactive: [1] 77% | [2] 73.8% | [3] 105% | [4] 95.6% | [5] 67.2% | [6] 59.2% | [7] 74% | [8] 57.5% | [9] 74% | [10] 41.1%

CC1(C)[C@H](O)[C@H](F)C[C@@]2(C)Oc3ccc(C(=O)Nc4ccc5c(c4)NC(=O)C54CCN(CCCCC#N)CC4)cc3C[C@H]12
inactive: [1] 55.4% | [2] 69.9% | [3] 91.9% | [4] 12.8% | [5] 21.3% | [6] 41.7% | [8] 19.5% | [9] 21.5%
active: [7] -4.72% | [10] -23.7%

COc1ccc(/C=C/c2cc(OC)c(OC)c(OC)c2)cc1NC(=O)/C=C/c1ccc(F)cc1
active: [1] 6.1% | [7] -8.36% | [10] -26.3%
inactive: [2] 36.6% | [3] 55.5% | [4] 24.9% | [5] 14.6% | [6] 93.1% | [8] 38% | [9] 37.8%

CC1CCCC(C[N+](C)(C)C)C1=O (stereo not given)
inactive: [1] 109% | [2] 95.4% | [3] 77.2% | [4] 106% | [5] 117% | [6] 83.8% | [7] 98.7% | [8] 104% | [9] 112% | [10] 118%
